Reference: the supplement of paper PMC10849652
Targets with a hit are over-represented here; the source holds about 7,900 in all. About 0.6% of all pairs of compound and target were hits. A number with no mark means an inactive call.

These targets were tested with CC1=C(C2=C(C=C1)C(=O)C3=CC=CC=C3N2CCCN)C (assay: log2 fold change, soluble protein after heating vs DMSO (PISA); higher = thermal stabilisation; K562 cells, 10 uM, 30 min; active = over 0.2 and 3.5 SD of the protein, either way, in both replicates (recomputed)).
Outline: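 Quantification of soluble protein used TMTpro 16plex LC-MS/MS, with channel sums equalised. Samples were the supernatant after 21,000xg for 90 min of pooled aliquots from K562 cells (2×10^6 cells/mL) treated with 10 μM compound for 30 min, heated for 3 min over 48°C-58°C, and extracted in PBS with 0.5% NP-40 at 4°C. Values, from duplicates, describe thermal stability against control samples on a log2 fold-change scale.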

Sequence of UniProt Q9C099 (Q9C099 whole entry, looked up): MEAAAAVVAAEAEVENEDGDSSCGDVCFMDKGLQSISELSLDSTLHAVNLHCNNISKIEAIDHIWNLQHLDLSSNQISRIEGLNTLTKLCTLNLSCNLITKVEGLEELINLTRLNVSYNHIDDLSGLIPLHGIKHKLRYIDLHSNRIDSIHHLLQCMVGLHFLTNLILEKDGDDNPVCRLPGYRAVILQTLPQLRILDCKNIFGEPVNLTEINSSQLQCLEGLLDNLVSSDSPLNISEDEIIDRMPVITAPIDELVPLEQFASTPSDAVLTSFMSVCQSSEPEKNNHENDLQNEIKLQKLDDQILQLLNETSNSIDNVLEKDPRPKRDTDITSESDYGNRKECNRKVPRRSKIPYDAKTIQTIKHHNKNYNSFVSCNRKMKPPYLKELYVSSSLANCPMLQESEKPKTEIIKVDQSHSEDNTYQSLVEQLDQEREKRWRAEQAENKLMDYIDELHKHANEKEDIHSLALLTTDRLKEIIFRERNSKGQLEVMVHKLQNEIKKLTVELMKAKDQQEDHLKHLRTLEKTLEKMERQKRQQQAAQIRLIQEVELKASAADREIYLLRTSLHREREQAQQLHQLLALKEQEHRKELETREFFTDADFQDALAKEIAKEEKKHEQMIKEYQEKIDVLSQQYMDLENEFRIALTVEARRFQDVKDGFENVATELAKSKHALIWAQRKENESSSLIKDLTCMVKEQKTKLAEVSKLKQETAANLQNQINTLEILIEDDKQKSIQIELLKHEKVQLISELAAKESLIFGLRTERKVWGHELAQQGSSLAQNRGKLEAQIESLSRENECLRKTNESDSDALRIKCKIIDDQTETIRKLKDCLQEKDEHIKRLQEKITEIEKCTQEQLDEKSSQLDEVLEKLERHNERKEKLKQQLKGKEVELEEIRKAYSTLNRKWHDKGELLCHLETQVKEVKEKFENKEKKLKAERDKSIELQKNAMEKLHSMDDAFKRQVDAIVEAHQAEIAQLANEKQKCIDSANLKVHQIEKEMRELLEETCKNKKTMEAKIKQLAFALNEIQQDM
Sequence of UniProt Q8TDD5 (Q8TDD5 whole entry, looked up): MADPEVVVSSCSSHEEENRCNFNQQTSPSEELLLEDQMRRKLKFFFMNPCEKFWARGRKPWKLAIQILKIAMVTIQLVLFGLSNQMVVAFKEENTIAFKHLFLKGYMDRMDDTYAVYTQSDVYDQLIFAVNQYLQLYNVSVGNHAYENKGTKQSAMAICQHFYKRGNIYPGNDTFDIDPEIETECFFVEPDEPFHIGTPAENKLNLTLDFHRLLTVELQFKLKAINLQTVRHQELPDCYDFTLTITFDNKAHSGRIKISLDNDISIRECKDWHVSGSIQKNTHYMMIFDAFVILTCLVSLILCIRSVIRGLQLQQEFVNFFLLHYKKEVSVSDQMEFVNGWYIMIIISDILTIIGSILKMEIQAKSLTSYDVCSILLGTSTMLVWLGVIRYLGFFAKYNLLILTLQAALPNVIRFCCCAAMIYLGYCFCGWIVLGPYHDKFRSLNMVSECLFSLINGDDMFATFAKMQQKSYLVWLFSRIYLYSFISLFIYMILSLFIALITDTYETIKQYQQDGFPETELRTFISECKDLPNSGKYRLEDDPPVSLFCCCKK
Sequence of UniProt Q9NYL2 (Q9NYL2 whole entry, looked up): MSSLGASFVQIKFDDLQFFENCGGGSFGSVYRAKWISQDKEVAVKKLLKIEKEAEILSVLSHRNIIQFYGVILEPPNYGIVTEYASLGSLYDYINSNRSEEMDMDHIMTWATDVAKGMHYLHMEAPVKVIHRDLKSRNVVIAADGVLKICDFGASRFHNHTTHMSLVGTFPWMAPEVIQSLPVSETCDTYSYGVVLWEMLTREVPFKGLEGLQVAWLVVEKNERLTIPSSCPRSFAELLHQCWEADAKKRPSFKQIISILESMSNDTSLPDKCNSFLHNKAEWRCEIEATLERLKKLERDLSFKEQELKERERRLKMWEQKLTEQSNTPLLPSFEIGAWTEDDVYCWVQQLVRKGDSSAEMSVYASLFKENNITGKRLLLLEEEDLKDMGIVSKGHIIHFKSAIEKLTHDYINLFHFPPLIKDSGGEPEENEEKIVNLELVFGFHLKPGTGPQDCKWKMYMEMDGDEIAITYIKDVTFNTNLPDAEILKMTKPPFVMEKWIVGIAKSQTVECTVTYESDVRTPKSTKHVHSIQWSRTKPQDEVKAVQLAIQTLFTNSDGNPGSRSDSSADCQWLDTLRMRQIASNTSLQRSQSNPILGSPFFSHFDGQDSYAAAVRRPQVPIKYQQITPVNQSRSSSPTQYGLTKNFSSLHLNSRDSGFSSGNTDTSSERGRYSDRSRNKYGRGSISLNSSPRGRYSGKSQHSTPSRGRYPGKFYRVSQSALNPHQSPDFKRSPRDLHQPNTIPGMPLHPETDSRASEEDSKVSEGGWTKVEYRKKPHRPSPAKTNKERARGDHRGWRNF
Sequence of UniProt P02545 (P02545 whole entry, looked up): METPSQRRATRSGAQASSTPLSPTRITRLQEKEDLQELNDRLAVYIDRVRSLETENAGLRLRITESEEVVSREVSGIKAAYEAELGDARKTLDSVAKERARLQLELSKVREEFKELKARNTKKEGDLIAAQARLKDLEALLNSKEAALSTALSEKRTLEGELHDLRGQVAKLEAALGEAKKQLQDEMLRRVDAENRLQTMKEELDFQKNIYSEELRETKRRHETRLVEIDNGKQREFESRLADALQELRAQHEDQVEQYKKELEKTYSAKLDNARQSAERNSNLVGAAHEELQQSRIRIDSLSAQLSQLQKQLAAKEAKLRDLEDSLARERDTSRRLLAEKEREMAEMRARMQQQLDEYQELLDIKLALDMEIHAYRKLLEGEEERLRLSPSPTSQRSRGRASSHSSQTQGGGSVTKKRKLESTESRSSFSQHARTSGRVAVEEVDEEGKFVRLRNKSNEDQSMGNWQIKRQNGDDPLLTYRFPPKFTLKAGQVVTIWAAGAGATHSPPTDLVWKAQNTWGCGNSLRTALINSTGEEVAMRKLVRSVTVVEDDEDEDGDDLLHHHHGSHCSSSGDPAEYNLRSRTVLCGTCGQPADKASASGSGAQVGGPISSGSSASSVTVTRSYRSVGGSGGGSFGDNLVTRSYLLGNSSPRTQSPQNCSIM
Sequence of UniProt O15243 (O15243 whole entry, looked up): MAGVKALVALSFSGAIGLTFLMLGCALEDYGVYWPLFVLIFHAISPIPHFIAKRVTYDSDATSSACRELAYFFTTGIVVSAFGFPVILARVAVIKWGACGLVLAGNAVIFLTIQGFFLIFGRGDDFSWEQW
Sequence of UniProt Q9BQD3 (Q9BQD3 whole entry, looked up): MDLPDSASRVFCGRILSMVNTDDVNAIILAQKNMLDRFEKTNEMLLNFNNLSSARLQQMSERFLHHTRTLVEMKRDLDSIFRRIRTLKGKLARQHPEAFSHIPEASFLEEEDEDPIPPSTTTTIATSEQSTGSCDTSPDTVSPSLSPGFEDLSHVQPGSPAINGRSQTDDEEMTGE
Sequence of UniProt Q9H3U5 (Q9H3U5 whole entry, looked up): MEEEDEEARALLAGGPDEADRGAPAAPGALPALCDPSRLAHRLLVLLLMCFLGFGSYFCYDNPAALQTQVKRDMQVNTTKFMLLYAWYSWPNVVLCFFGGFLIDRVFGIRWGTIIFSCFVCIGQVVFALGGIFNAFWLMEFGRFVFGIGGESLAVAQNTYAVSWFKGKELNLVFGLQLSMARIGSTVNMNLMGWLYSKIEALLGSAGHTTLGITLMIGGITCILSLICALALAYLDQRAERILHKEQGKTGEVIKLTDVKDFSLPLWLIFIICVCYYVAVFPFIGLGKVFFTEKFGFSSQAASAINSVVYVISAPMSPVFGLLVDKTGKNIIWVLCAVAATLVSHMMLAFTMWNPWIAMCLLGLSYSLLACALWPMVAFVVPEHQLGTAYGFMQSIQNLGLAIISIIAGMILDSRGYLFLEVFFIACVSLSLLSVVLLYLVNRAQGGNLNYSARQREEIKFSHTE
Sequence of UniProt Q15759 (Q15759 whole entry, looked up): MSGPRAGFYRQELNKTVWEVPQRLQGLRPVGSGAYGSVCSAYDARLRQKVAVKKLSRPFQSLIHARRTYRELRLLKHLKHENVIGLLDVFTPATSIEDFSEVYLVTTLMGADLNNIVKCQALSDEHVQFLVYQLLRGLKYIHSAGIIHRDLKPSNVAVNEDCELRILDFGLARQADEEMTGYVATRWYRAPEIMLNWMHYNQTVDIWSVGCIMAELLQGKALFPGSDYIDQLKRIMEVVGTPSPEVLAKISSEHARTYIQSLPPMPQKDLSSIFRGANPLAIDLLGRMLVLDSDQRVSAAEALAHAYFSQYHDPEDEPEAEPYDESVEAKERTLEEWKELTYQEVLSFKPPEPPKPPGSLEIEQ
Sequence of UniProt Q13422 (Q13422 whole entry, looked up): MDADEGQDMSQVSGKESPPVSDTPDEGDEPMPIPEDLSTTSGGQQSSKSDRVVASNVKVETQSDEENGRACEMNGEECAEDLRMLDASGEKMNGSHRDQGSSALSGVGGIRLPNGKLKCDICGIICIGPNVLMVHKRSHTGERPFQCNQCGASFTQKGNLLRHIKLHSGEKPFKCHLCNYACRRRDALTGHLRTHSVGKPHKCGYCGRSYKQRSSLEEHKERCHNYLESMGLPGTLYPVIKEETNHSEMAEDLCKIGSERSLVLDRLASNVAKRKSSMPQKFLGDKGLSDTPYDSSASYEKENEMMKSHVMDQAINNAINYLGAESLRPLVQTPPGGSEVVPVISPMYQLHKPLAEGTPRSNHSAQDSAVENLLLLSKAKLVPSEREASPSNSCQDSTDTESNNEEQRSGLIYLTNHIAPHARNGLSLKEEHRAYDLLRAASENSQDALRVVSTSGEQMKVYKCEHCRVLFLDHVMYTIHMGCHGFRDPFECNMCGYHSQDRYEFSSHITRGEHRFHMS
Sequence of UniProt Q9UPY8 (Q9UPY8 whole entry, looked up): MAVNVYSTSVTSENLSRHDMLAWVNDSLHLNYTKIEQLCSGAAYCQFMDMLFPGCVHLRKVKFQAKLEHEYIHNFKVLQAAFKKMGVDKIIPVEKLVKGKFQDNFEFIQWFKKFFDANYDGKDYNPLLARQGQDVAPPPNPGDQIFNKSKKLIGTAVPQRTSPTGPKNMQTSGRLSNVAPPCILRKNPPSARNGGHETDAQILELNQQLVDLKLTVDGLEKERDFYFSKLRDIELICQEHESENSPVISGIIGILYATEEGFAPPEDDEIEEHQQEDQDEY

Target	log2 fold change
MAPRE3 isoform 2 (UniProt Q9UPY8)	0.109
MAP4K4 isoform 6 (UniProt O95819)	0.143
LEPROT (UniProt O15243)	0.092
KLHL18 (UniProt O94889)	0.088
IP6K1 (UniProt Q92551)	0.095
LPIN3 isoform 2 (UniProt Q9BQK8)	0.099
IKZF1 (UniProt R9R4D9)	0.385
LRRCC1 (UniProt Q9C099)	0.109
MFAP3 (UniProt P55082)	-0.111
MFSD1 isoform 6 (UniProt Q9H3U5)	0.08
LSR isoform 3 (UniProt Q86X29)	-0.106
MFSD12 isoform 3 (UniProt Q6NUT3)	-0.066
LMBRD1 (UniProt Q9NUN5)	-0.086
KMT2C isoform 3 (UniProt Q8NEZ4)	0.049
MAPK11 (UniProt Q15759)	0.103
LMNA isoform 2 (UniProt P02545)	-0.128
KXD1 (UniProt Q9BQD3)	0.057
IKZF1 isoform 2 (UniProt Q13422)	0.418 (active)
IGFBP3 isoform 2 (UniProt P17936)	-0.095
MCOLN3 (UniProt Q8TDD5)	0.08
ING5 (UniProt Q8WYH8)	0.03
MAP3K20 isoform 2 (UniProt Q9NYL2)	-0.071
